This is an account of results in the OligoGym collection.

Targets include C1orf84; C1orf64; C20orf112; C2orf82; C6orf105; C6orf58; CA8; CA4; CADM4; CAPNS2; CBR1.
Holding throughout (test): pooled miR-30 sensor sort-seq; sequence = guide strand
Conditions in all cases: shRNA
Note: reference of the scale not given here.

With TTCCTGTTCAGACAGCATCTCC, the sensor-assay potency score (higher = more potent) in the test with C1orf84 is -0.954. Consider TAGTTACATAGATCTCAGGCTG, for which the sensor-assay potency score (higher = more potent) with C1orf84 is -0.122. With TTAGCCTCGGGAACCTCCTGGG, the sensor-assay potency score (higher = more potent) with C1orf64 was -0.502. The sequence TCATCAAACAAGATCTCCCCTG came in with a sensor-assay potency score (higher = more potent) with C1orf84 of -0.444.

The sequence TTGATGGAATCGTAGCTCCCAG had a sensor-assay potency score (higher = more potent) in the test with C20orf112 of -1.02. For TCCAACTCAATGACAAACCGAT, the sensor-assay potency score (higher = more potent) with C1orf84 is -0.656. On the same count and under the same terms, then TTCATCAAACAAGATCTCCCCT, with 0.55. In the case of TTTCTCAGCGCGACGACCACGA, the sensor-assay potency score (higher = more potent) in the test with C2orf82 came to 0.0474. As for TTCAGCACATCATCCAGGCAGG, in the test with C6orf105, the sensor-assay potency score (higher = more potent) is -0.972. In the test with C6orf58, TAATTCATTAATCATTTCCTGA gave a sensor-assay potency score (higher = more potent) of -0.771. For TAACACATGATATATATTCATA, in the test with CA8, the sensor-assay potency score (higher = more potent) was -0.982. On the same count and under the same terms, then TTGACTTCAGGATAACCTGAAT, with -1.18. Sequence TTCTCATCGCAGGTCGGTGTGG returned a sensor-assay potency score (higher = more potent) with CA4 of -1.28. Still for that read-out and setting: then TGTCTGTTCCTTGTCGTAGTAC, with -0.69. Take TTCTTTGGAATATACAGCCATT: the sensor-assay potency score (higher = more potent) with CA8 was -0.749. The same measure, in the same setting: then TTTCTTTGGAATATACAGCCAT, with 0.203.

TTTGCTTCTTATCGTAGCCAGA registered a sensor-assay potency score (higher = more potent) in the test with CA4 of -0.836. Still for that read-out and setting: then TTTTTGTCCACCTTTGCCTTGG, with -0.0193; and ATGTACTATGTGCATCTCCATG, with -2. Sequence AAAGCTTTGAAATTAACCGTGT showed a sensor-assay potency score (higher = more potent) with CA8 of 0.986. Regarding TTGAACCTCGTAGCACCAGTGT, the sensor-assay potency score (higher = more potent) with CA4 is -1.16. Turning to TTCGAAATTCTTCTATCTGTAG, in the test with CA8, the sensor-assay potency score (higher = more potent) is -0.338. Same read-out and setting: then TTAGGTTAATAGGAGACTGGTA, with -0.274.

For TTGTCCACCTTTGCCTTGGTGG, the sensor-assay potency score (higher = more potent) in the test with CA4 is -0.751. Still for that read-out and setting: then TTTTTTGTCCACCTTTGCCTTG, with -1.1; and TTGCTTCTTATCGTAGCCAGAG, with -0.919. Take TTAACATGTGTCCTCAGCCTTC: the sensor-assay potency score (higher = more potent) with CA8 is -1.15.

In the test with CA4, TCGTAGTACAGCTTCTGAGAGA returned a sensor-assay potency score (higher = more potent) of -0.918. Same read-out and setting: then TTCCTTGTCGTAGTACAGCTTC, with -0.302. Consider TATCGGAATAATATCCAGGTGA, for which the sensor-assay potency score (higher = more potent) in the test with CA8 was -0.367. On the same count and under the same terms, then TATCTGAACAAACAGAGCAATG, with -1.69; and TTTGACTTCAGGATAACCTGAA, with 0.794; and AATTCTTCTATCTGTAGCTGGG, with -0.112. In turn, TTTGAGGATAAACTGAAGGTGC gave a sensor-assay potency score (higher = more potent) in the test with CA8 of -0.117. Regarding TCCAGCAACATCATCACTGAGT, the sensor-assay potency score (higher = more potent) with CA4 was -1.67. Same read-out and setting: then TTATATGGCAAGTCGGACCAGT, with 0.112.

In the case of TATAGGACCATTGTCTTCCTCC, the sensor-assay potency score (higher = more potent) with CA8 was -0.229. TTGTCGTAGTACAGCTTCTGAG: the sensor-assay potency score (higher = more potent) with CA4 was -1.18.

Sequence TAGATGAAGACAAACAACGCAG returned a sensor-assay potency score (higher = more potent) with CA8 of 0.00396. The sequence TCACTGTCTGTTCCTTGTCGTA returned a sensor-assay potency score (higher = more potent) with CA4 of -1.4. For the sequence TTGGTGACTTCACAGTCTCGGC, the sensor-assay potency score (higher = more potent) with CA8 was -0.936. ATTAGCATCAGGAAACACCAGA came in with a sensor-assay potency score (higher = more potent) with CA8 of -0.642.

Sequence TCGTAGTGCTCATCTCAGGTTT showed a sensor-assay potency score (higher = more potent) in the test with CA4 of -0.761. On the same count and under the same terms, then TTGTTCTCCAGCAACATCATCA, with -1.13; and TTGGACAGTCCACGTTTGCTTC, with -0.84; and TTCTCTGTGAAGCTGAATGGGC, with -0.889. Consider TAACCTGAATGGTATGTCCATC, for which the sensor-assay potency score (higher = more potent) with CA8 is -1.33.

AAAAGCTTTGAAATTAACCGTG displayed a sensor-assay potency score (higher = more potent) in the test with CA8 of -0.175. On to TGCAACTATGAATCCTAGCAGC, for which, in the test with CA8, the sensor-assay potency score (higher = more potent) is -0.939. Same read-out and setting: then TTCATATTAATAACAACTCTGG, with -0.115; and AAATTCTTCTATCTGTAGCTGG, with 0.0203. Still for that read-out and setting: then TTCTTCTATCTGTAGCTGGGAT, with -0.262. As to TTGAAGAAGAGGGTCTGCCGGG, the sensor-assay potency score (higher = more potent) with CADM4 amounted to 0.128. The same measure, in the same setting: then TATGATCAGAAACACCAGCAGC, with -1.06. ATACTGCTTATAAACACACTGC returned a sensor-assay potency score (higher = more potent) with CAPNS2 of -0.451. Turning to TTACGTAGTCAACTGAGTGCGT, in the test with CBR1, the sensor-assay potency score (higher = more potent) came out at 0.669.

For the sequence TTAGTAGTACATTAGTGAGTGC, the sensor-assay potency score (higher = more potent) with CBR1 is -0.244. On the same count and under the same terms, then TTTGTTTTCATCGTCACTTCAG, with 0.571. Still for that read-out and setting: then TCAGTGATGGTCTCACTGCGGA, with -1.01.

In the case of TCAATTAGTAGTACATTAGTGA, in the test with CBR1, the sensor-assay potency score (higher = more potent) turned out to be 0.828.
